Results: PubChem BioAssay (NCATS)
Values joined by “and” are separate entries in the source; they are usually repeats but may differ in a detail not shown here. Equal entries are not always repeated. Records with an inconclusive call do not appear. Active and inactive are the calls of the source. Unless noted, calls come from the whole dose curve.

Key:
[1] = qHTS for Inhibitors of the Functional Ribonucleoprotein Complex (vRNP) of Lassa (LASV) Arenavirus: LASV Primary Screen - GLuc reporter signal (AID 1347082; calls by dose curve; tested in HEK293 reporter line; note: nearly all actives have a fitted effect of over 60% in size; note: potency is the fitted concentration of half-maximal effect)
[2] = qHTS for Inhibitors of the Functional Ribonucleoprotein Complex (vRNP) of Lassa (LASV) Arenavirus: Viability assay - alamar blue signal for LASV Primary Screen (AID 1347083; calls by dose curve; tested in HEK293 reporter line; note: nearly all actives have a fitted effect of over 80% in size; note: potency is the fitted concentration of half-maximal effect)
[3] = target: Nucleoprotein (Lymphocytic choriomeningitis virus (strain Armstrong)) (UniProt P09992); experiment: qHTS for Inhibitors of the Functional Ribonucleoprotein Complex (vRNP) of Lymphocytic Choriomeningitis Arenaviruses (LCMV): LCMV Primary Screen - GLuc reporter signal (AID 1347086); note: nearly all actives have a fitted effect of over 70% in size; note: potency is the fitted concentration of half-maximal effect
Chain of Nucleoprotein (Lymphocytic choriomeningitis virus (strain Armstrong)) (P09992 whole entry, looked up): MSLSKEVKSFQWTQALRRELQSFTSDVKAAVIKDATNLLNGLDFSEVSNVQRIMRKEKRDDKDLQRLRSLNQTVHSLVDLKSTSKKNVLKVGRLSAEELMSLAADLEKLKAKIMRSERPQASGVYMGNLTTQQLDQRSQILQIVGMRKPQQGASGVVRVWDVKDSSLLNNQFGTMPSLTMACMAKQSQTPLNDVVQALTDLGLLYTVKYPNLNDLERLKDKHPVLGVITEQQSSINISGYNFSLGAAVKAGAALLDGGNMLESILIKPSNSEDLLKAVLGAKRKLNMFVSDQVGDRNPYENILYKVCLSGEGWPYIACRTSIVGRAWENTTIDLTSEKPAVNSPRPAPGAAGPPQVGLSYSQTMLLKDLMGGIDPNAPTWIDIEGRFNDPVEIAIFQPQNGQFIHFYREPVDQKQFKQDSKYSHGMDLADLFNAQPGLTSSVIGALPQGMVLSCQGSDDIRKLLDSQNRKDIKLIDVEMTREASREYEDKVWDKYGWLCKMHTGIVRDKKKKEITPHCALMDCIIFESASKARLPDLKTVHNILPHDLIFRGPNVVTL

[4] = Cytotoxicity counterscreen for inhibitors of SARS-CoV-2 cell entry (AID 1645845); note: nearly all actives have a fitted effect of over 50% in size; note: potency is the fitted concentration of half-maximal effect
In short: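 Counterscreen run in the same HEK293-ACE2 line as the pseudotyped-particle entry assay, without particles. Viability after 48 h at 37 C was read as ATP luminescence, scaled between cell-containing and cell-free wells.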

[5] = target: Cytochrome P450 1A2 (Homo sapiens) (UniProt P05177); experiment: p450-cyp1a2 (AID 410); note: potency is the fitted concentration of half-maximal effect
Chain of Cytochrome P450 1A2 (Homo sapiens) (P05177 whole entry, looked up): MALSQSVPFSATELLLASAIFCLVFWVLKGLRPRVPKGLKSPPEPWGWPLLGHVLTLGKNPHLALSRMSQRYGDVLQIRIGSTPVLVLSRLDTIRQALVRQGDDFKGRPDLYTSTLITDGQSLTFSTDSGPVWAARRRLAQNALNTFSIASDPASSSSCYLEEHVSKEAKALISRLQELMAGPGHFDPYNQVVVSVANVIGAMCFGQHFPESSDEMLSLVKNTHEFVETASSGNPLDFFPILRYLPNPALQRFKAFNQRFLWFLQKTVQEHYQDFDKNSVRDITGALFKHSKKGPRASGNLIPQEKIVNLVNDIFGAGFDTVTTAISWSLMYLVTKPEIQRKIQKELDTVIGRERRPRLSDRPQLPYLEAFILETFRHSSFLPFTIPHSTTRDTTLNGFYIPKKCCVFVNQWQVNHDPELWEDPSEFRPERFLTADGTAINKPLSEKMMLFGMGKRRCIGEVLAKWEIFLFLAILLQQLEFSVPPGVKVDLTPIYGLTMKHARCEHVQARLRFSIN
In short: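 Read-out is luminescence from luciferin produced by CYP1A2 demethylation of Luciferin-ME (100uM, at Km). Detection reagent stopped the 60 min NADPH-dependent reaction; signals were normalized to 57 uM furafylline.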

[6] = target: Glucocorticoid receptor (Homo sapiens) (UniProt P04150); experiment: GR-GFP Redistribution (AID 450;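 active = compounds whose dose series gives a full or clear partial fitted curve of increased nuclear translocation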; note: potency is the fitted concentration of half-maximal effect); details: U2OS GR-GFP nuclear translocation, laser cytometry, 2 h
Chain of Glucocorticoid receptor (Homo sapiens) (P04150 whole entry, looked up, the tested form may be a part): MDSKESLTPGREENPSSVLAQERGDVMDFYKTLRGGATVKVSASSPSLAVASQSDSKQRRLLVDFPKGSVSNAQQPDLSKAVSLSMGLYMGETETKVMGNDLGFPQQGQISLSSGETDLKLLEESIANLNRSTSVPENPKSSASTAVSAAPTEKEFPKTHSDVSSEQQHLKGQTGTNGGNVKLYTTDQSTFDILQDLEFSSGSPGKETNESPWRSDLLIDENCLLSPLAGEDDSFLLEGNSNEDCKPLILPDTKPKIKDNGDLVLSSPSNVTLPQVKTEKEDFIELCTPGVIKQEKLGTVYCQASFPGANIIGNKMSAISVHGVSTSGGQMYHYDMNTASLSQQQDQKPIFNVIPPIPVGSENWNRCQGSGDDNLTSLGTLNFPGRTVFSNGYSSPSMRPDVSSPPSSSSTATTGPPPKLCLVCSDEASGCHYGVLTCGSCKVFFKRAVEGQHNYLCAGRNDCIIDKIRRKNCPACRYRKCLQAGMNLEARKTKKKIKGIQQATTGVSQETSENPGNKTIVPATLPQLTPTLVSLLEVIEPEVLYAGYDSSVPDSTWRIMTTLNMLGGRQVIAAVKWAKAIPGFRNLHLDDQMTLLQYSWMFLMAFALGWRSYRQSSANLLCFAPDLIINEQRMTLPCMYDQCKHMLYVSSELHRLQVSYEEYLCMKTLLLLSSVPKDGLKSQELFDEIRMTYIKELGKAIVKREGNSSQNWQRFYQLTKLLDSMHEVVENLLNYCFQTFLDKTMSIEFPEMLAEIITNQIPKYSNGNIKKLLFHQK

[7] = target: Glucocorticoid receptor (Homo sapiens) (UniProt P04150); experiment: GR-EFC Redistribution (AID 451); details: CHO-K1 GR-EFC translocation, beta-gal luminescence, 2 h; note: potency is the fitted concentration of half-maximal effect
In short: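 CHO-K1 cells expressing nuclear EA and GR-ED fragments of b-gal; compounds titrated up to 46 uM final, 2 h at 37 C. GR nuclear translocation read as complemented b-gal luminescence after 1 h RT detection.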

[8] = target: Mitogen-activated protein kinase 10 (Mus musculus) (UniProt Q61831); experiment: JNK3 AlphaScreen Assay (AID 530; active = well fitted curve in either direction with a large enough effect, not every such curve was filed as active;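 note: kinase came from lysate of stimulated human HepG2 cells; signal reports phosphorylation of biotinylated GST-cJun 1-79 at Ser73 with 10 µM ATP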)
In short: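 HepG2 lysate (IL-1b/TNFa pre-activated) + biotin-GST-cJun 1-79 + anti-pSer73 cJun; cpd titration, 15 min RT; ATP 10 uM start; Tris pH 7.6, MgCl2, DTT, vanadate; beads in EDTA buffer; AlphaScreen.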

[9] = target: 3',5'-cyclic-AMP phosphodiesterase 4B (Homo sapiens) (UniProt Q07343); experiment: qHTS Assay for Inhibitors of PDE-IV (AID 607; active = well fitted activation curve with a large enough effect in the main read-out, with a control signal flat, not every such curve was filed as active)
Chain of 3',5'-cyclic-AMP phosphodiesterase 4B (Homo sapiens) (Q07343 whole entry, looked up): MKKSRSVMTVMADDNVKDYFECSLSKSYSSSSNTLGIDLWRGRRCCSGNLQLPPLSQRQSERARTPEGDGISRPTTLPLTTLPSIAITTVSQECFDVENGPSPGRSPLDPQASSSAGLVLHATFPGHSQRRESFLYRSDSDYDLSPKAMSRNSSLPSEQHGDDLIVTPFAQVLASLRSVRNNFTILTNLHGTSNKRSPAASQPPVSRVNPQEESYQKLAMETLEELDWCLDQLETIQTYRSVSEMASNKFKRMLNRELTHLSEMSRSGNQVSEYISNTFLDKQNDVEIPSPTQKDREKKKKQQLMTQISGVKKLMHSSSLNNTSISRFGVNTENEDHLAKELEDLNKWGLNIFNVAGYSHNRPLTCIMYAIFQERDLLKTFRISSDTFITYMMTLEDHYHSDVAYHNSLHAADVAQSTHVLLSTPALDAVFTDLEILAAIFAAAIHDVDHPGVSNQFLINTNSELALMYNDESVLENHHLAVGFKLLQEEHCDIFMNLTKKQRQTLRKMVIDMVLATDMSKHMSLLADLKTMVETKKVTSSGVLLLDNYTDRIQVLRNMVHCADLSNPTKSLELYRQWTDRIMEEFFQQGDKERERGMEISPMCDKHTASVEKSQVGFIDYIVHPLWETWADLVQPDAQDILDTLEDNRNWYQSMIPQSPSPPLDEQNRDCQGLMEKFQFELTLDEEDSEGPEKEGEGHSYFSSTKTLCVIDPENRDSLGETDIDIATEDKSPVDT
In short: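 Cell-based read-out of cAMP via a modified cyclic nucleotide-gated channel and membrane potential dye (535/590 nm) in HEK293 cells expressing PDE4 endogenously. Compounds tested up to 22.9 uM final; 100 uM RO 20-1724 reference.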

[10] = target: Cytochrome P450 2C9 (Homo sapiens) (UniProt P11712); experiment: qHTS Assay for Inhibitors and Substrates of Cytochrome P450 2C9 (AID 883; active = well fitted curve in the direction sought with a large enough effect; an effect the other way counts as inactive or inconclusive; note: nearly all actives have a fitted effect of over 60% in size)
Chain of Cytochrome P450 2C9 (Homo sapiens) (P11712 whole entry, looked up): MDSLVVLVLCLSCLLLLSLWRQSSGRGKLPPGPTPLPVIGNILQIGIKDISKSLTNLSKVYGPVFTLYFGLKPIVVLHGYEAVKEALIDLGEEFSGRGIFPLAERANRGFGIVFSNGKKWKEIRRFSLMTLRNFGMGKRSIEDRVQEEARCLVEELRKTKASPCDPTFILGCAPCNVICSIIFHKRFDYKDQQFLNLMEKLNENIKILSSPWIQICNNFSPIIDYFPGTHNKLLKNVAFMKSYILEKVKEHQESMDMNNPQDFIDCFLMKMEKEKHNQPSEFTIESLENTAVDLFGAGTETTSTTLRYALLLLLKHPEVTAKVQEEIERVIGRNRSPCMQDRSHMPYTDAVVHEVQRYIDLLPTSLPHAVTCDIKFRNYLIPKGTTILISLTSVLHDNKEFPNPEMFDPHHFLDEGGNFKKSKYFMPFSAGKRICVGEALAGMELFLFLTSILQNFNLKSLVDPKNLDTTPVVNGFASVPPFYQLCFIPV
In short: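 Human CYP2C9 (10nM) with Luciferin-H at 100uM (its KM) in 25mM KPO4; compound preincubated 10 min at 37C, then NADPH regeneration for 60 min at 37C. Luciferin read by luminescence after detection reagent; normalized to 57uM sulphaphenazole as full inhibition.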

[11] = target: Cytochrome P450 3A4 (Homo sapiens) (UniProt P08684); experiment: qHTS Assay for Activators of Cytochrome P450 3A4 (AID 885; active = well fitted curve in the direction sought with a large enough effect; an effect the other way counts as inactive or inconclusive; note: nearly all actives have a fitted effect of over 65% in size)
Chain of Cytochrome P450 3A4 (Homo sapiens) (P08684 whole entry, looked up): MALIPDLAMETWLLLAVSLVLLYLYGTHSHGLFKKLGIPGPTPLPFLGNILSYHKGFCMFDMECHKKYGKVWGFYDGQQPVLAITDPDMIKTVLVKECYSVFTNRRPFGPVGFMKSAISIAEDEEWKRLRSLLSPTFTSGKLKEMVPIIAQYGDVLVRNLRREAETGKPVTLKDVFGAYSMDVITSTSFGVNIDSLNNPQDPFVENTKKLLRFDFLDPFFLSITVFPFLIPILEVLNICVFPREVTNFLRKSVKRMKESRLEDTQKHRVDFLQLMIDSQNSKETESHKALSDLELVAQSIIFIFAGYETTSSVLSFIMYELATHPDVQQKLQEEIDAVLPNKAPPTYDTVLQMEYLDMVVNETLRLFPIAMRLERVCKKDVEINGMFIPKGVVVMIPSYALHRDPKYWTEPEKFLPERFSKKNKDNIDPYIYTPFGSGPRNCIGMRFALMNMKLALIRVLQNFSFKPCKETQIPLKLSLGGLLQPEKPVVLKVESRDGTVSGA
In short: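 Luminescent readout of luciferin formed from 25 uM Luciferin-PPXE (KM level) by 20 nM CYP3A4 in 200 mM KPO4, with 60 min NADPH-driven reaction at room temperature after 10 min compound exposure. Ketoconazole (57 uM) defined 100% inhibition.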

[12] = target: Cytochrome P450 2D6 (Homo sapiens) (UniProt P10635); experiment: qHTS Assay for Inhibitors and Substrates of Cytochrome P450 2D6 (AID 891; active = well fitted curve in the direction sought with a large enough effect; an effect the other way counts as inactive or inconclusive;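 note: luciferin methyl ether substrate demethylated by CYP2D6 with NADPH regeneration; nearly all actives have a fitted effect of over 60% in size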)
In short: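 Luminescent read-out of luciferin formed by 5 nM human CYP2D6 demethylating 30 uM Luciferin-ME EGE (Km level) over 60 min at room temperature after NADPH regeneration addition. Data normalized to full inhibition by 1.43 uM quinidine.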

[13] = target: Cytochrome P450 2C19 (Homo sapiens) (UniProt P33261); experiment: qHTS Assay for Inhibitors and Substrates of Cytochrome P450 2C19 (AID 899; active = well fitted curve in the direction sought with a large enough effect; an effect the other way counts as inactive or inconclusive; note: nearly all actives have a fitted effect of over 60% in size)
Chain of Cytochrome P450 2C19 (Homo sapiens) (P33261 whole entry, looked up): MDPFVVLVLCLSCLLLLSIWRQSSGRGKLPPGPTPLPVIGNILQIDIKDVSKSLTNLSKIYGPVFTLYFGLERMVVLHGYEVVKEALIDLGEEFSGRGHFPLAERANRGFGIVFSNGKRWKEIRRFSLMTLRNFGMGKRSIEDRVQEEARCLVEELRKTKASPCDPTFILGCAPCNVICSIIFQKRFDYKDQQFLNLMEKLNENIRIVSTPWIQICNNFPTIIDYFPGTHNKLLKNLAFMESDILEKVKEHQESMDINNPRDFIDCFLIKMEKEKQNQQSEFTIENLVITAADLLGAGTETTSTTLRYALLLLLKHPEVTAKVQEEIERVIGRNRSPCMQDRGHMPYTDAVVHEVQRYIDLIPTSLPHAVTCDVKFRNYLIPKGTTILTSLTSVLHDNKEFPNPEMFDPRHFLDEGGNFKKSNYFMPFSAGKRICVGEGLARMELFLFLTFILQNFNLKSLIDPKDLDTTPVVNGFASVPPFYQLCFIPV
In short: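 5 nM human CYP2C19 with 10uM Luciferin-H EGE (at KM) in 50mM KPO4, compound preincubated 10 min at 37C, then NADPH regeneration for 60 min at 37C. Luciferin read by luminescence after detection reagent; normalized to 57uM ketoconazole as full inhibition.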

[14] = Confirmation and Secondary Assay for Modulators of Hemoglobin Beta Chain Splicing at IVS2 654 locus (AID 910; active = well fitted curve in the direction sought with a large enough effect; an effect the other way counts as inactive or inconclusive;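 note: HeLa cells stably carrying EGFP split by mutant beta-globin IVS2-654 intron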)
In short: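 HeLa cells stably expressing EGFP interrupted by β-globin IVS2-654 intron, seeded overnight in Opti-MEM/2% FCS, then treated 2 days at 37 °C. Restored splicing read as total peak GFP intensity per well by laser scanning cytometry (488 nm excitation, 500–520 nm emission); 500 nM antisense PNA as control.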

[15] = Confirmation and Secondary Assay for Modulators of Hemoglobin Beta Chain Splicing at IVS2 705 locus (AID 930; active = well fitted curve in the direction sought with a large enough effect; an effect the other way counts as inactive or inconclusive;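 note: HeLa cells stably expressing the EGFP-705 splicing reporter; GFP fluorescence per well restored by corrected splicing of the IVS2-705 intron in EGFP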)
In short: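 Read-out: total peak GFP fluorescence per well (488 nm excitation, 500-520 nm emission) by laser-scanning cytometry. Cells: HeLa EGFP-705 splicing reporter, 2 days compound exposure in Optimem/2% FCS.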

[16] = target: DNA dC->dU-editing enzyme APOBEC-3G (Homo sapiens) (UniProt Q9HC16); experiment: qHTS for inhibitors of Vif-A3G interactions: Validation (AID 588379; active = well fitted curve in the direction sought with a large enough effect; an effect the other way counts as inactive or inconclusive)
Chain of DNA dC->dU-editing enzyme APOBEC-3G (Homo sapiens) (Q9HC16 whole entry, looked up): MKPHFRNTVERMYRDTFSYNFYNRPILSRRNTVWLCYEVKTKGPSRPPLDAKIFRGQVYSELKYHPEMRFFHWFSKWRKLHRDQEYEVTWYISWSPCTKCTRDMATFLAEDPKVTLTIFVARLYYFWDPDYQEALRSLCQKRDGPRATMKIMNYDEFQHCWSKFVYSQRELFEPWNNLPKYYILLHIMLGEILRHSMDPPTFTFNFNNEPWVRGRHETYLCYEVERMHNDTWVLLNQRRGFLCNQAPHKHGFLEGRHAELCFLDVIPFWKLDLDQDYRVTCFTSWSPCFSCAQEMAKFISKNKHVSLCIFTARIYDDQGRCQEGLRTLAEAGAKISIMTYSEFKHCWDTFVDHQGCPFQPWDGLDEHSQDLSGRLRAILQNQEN
In short: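 Yellow fluorescence (Ex 488, Em 500-530) of Vif-coexpressing HeLa A3G-eYFP cells, scanned by Acumen cytometer, reports blocked A3G degradation. Cells plated at 700/well overnight at 37 deg C before compound addition, then a further overnight compound incubation at 37 deg C.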

[17] = Primary qHTS for small molecule stabilizers of the endoplasmic reticulum resident proteome: Secreted ER Calcium Modulated Protein (SERCaMP) assay (AID 1508630; active = well fitted curve in the direction sought with a large enough effect; an effect the other way counts as inactive or inconclusive)
In short: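 The SH-SY5Y reporter protocol was run at 3 concentrations up to 38.3 uM (primary) or 11 concentrations (follow-up): 16 h compound, 100 nM thapsigargin for 4 h, then extracellular luciferase luminescence.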

[18] = Primary qHTS for Huh7 cytotoxicity: counterscreen for inhibitors of MERS-S pseudotyped particle cell entry (AID 1479147); details: outcome: dose series up to 57.1 µM unless noted
[19] = Primary qHTS for inhibitors of MERS-S pseudo-typed particle cell entry (AID 1479149); note: nearly all actives have a fitted effect of over 60% in size
[20] = Primary qHTS for Vero E6 cytotoxicity: counterscreen for inhibitors of SARS-S pseudo-typed particle cell entry (AID 1479150); details: outcome: dose series up to 57.1 µM unless noted
[21] = Primary qHTS to identify inhibitors of SARS-CoV-2 cell entry (AID 1645846); details: activity change, negative = inhibition: at 57.1 µM (top of the series) unless noted; note: nearly all actives have a fitted effect of over 45% in size
In short: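 Using luciferase-reporting pseudoviruses carrying Wuhan-Hu-1 spike, the screen tracks entry into stably ACE2-expressing cells over 48 hr. Activity is expressed relative to spike particles versus particles lacking any fusion protein.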

[22] = Primary qHTS for inhibitors of SARS-S pseudo-typed particle cell entry (AID 1479145); note: nearly all actives have a fitted effect of over 45% in size
[23] = Inducers of the Endoplasmic Reticulum Stress Response (ERSR) in human glioma: Validation (AID 504836; active = well fitted curve in the direction sought with a large enough effect; an effect the other way counts as inactive or inconclusive)
In short: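 Stably transfected U87-MG glioma cells carrying a GRP78-based luciferase sensor; 16 h compound incubation. Luminescence end-point read 10 min after Bright-Glo addition at room temperature.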

[24] = qHTS for Inhibitors of the Functional Ribonucleoprotein Complex (vRNP) of Lymphocytic Choriomeningitis Arenaviruses (LCMV): Viability assay - alamar blue signal for LCMV Primary Screen (AID 1347085; calls by dose curve; tested in HEK293 reporter line; note: nearly all actives have a fitted effect of over 80% in size)
[25] = Confirmatory qHTS for VERO E6 Cytotoxicity Assay: Counterscreen for SARS-CoV-2 CPE Assay (AID 1508605); note: nearly all actives have a fitted effect of over 60% in size
[26] = Confirmatory qHTS for activators (rescue) of SARS-CoV-2 Cytopathic Effect (CPE) (AID 1508606); note: potency is the fitted concentration of half-maximal effect; nearly all actives have a fitted effect of over 70% in size
[27] = target: Alpha-galactosidase (Coffea arabica) (UniProt Q42656); experiment: Counterscreen for Glucocerebrosidase Inhibitors: qHTS Assay for Coffee Bean alpha-Galactosidase at pH 4.5 (AID 957; active = well fitted curve in the direction sought with a large enough effect; an effect the other way counts as inactive or inconclusive)
Chain of Alpha-galactosidase (Coffea arabica) (Q42656 whole entry, looked up): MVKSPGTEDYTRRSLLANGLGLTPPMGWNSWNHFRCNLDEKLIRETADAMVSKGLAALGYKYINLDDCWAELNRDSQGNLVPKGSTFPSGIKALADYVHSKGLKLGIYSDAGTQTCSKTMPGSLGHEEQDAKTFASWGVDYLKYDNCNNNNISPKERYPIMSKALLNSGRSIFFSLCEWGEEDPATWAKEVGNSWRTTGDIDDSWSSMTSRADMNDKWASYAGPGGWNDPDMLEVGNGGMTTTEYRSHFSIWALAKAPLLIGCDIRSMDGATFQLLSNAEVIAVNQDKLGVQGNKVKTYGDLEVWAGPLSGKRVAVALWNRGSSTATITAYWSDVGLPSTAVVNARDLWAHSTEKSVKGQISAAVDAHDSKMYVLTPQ
In short: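 Quantitative HTS of compounds (0.7 nM to 77 uM) against coffee bean alpha-galactosidase at pH 4.5, measuring 4-methylumbelliferone fluorescence released from 80 uM substrate.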

[28] = target: Alpha-galactosidase (Coffea arabica) (UniProt Q42656); experiment: Counterscreen for Glucocerebrosidase Inhibitors: qHTS Assay for Coffee Bean alpha-Galactosidase at pH 5.9 (AID 998; active = well fitted curve in the direction sought with a large enough effect; an effect the other way counts as inactive or inconclusive)
In short: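 Enzyme 2 nM + cpd (0.7 nM–77 uM titration) + 4-MU-alpha-Gal 80 uM, pH 5.9 citrate/Tween-20, RT 20 min, NaOH/glycine stop pH 10, fluor 365/440. Normalized to no-enzyme and full-activity controls; Hill-fit AC50.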

Cc1cccc(-c2[nH]c(C(C)(C)C)nc2-c2ccc3c(c2)OCO3)n1
active: Potency [1] 10.9 µM | Potency [2] 7.69 µM | Potency [3] 7.69 µM | Potency [4] 17.8 µM

O=C1c2ccccc2C(=O)N1Cc1ccccc1
inactive: Potency [1] | Potency [2] | Potency [3]

COc1cccc2c1cc([N+](=O)[O-])c1c(C(=O)O)cc3c(c12)OCO3
active: Potency [5] 31.6 µM
inactive: Potency [6] > 46 µM | Potency [7] > 46 µM | outcome [8] | Potency [9] | Potency [10] | Potency [11] | Potency [12] | Potency [13] | Potency [14] | outcome [15] | Potency [16] | Potency [1] | Potency [2] | Potency [3] | Potency [17]

CCCCCC[C@@H](O)C/C=C\CCCCCCCC(=O)O
-16.6%: activity change, negative = inhibition [21]
inactive: Potency [1] | Potency [2] | Potency [3] | outcome [18] | Potency [19] | outcome [20] | Potency [4]

COc1cc(Cl)cn2c(-c3cccc(NC4CNC4)n3)cnc12
active: Potency [2] 21.7 µM
inactive: Potency [1] | Potency [3]

C=C1C2[C@H](OC(C)=O)[C@@H]3CC(=O)[C@]4(C)OC[C@@]3(C)[C@@]4(O)[C@@H](OC(C)=O)[C@H](OC(C)=O)[C@@]2(COC(=O)c2ccccc2)[C@@H](OC(C)=O)C[C@@H]1O (some centres undefined)
inactive: Potency [1] | Potency [2] | Potency [3]

CC#CCn1c(N2CCC[C@@H](N)C2)nc2c1c(=O)n(Cc1nc(C)c3ccccc3n1)c(=O)n2C
inactive: Potency [1] | Potency [2] | Potency [3] | Potency [22] | outcome [18] | Potency [19] | outcome [20] | Potency [4]
-18.4% and -12.2%: activity change, negative = inhibition [21]

C=CCNc1ncnc2ccc(Br)cc12
inactive: outcome [23] | Potency [1] | Potency [2] | Potency [24]

COc1cc(C(=O)O[C@@H]2CC(C)=CC[C@@]3(C)CC[C@](O)(C(C)C)[C@H]23)ccc1O
inactive: Potency [1] | Potency [2] | Potency [3]

NC(=O)c1cccc2cn(-c3ccc([C@@H]4CCCNC4)cc3)nc12
active: Potency [2] 10.9 µM | Potency [26] 11.2 µM
inactive: Potency [1] | Potency [3] | Potency [25]

COc1ccc(CCC(=O)c2c(O)cc(O[C@@H]3O[C@H](CO)[C@@H](O)[C@H](O)[C@@H]3O[C@@H]3O[C@@H](C)[C@H](O)[C@@H](O)[C@@H]3O)cc2O)cc1O
active: Potency [1] 7.69 µM | Potency [2] 5.44 µM | Potency [3] 6.11 µM

C=C[C@H]1CN2CC[C@@H]1C[C@@H]2[C@@H](O)c1ccnc2ccc(OC)cc12
inactive: outcome [27] | outcome [28] | Potency [1] | Potency [2] | Potency [24]

COc1c2ccoc2c(OC[C@@H](O)C(C)(C)OC)c2oc(=O)ccc12
inactive: Potency [1] | Potency [2] | Potency [3]

CC(C)(C)NC(=O)[C@H]1CN(Cc2cccnc2)CCN1C[C@@H](O)C[C@@H](Cc1ccccc1)C(=O)N[C@H]1c2ccccc2C[C@H]1O
inactive: Potency [1] | Potency [2] | Potency [3]

CC(=O)/C=C/C1C(C)=CCC(C)C1(C)C (centres undefined)
inactive: Potency [1] | Potency [2] | Potency [3]

COc1ccc(-c2cc3nccn3c(Nc3ncccc3C(N)=O)n2)cc1OC
active: Potency [2] 2.17 µM
inactive: Potency [1] | Potency [3] | Potency [4]
